Here are results for 21 molecules from PubChem BioAssay AID651930 (Southern Research Specialized Biocontainment Screening …, 2012).

Activity calls are given as the source filed them. How the calls were made is not given here.

The experiment can be described thus: Vero 76 cell cytotoxicity, dose response, cytotoxicity control for VEEV inhibitor project, set 9 (AID 651930). As to conditions: Vero 76 cytotoxicity; series mostly up to 25 µM.
Regarding `CCN1CCN(c2nc3ccc([N+](=O)[O-])cc3c(=O)n2-c2ccccc2)CC1`, the result was inactive. The result for `CCN(CC)c1nc(=O)c2cccnc2s1` reads “inactive”; that for `CN1CCN(C)C(=Nc2ccc([N+](=O)[O-])cc2C(=O)Nc2ccccc2)C1`, “inactive”. As to `CCN1CCN(Cc2nc3ccc(C(=O)O)cc3c(=O)n2-c2ccccc2)CC1`, the molecule was classed as inactive. The result for `CN(C)c1ccc(-n2c(CN3CCNCC3)nc3ccc([N+](=O)[O-])cc3c2=O)cc1` reads “inactive”; that for `CCN1CCN(Cc2nc3ccc(-c4cccnc4)cc3c(=O)n2-c2ccccc2)CC1`, “inactive”; that for `O=c1c2cc([N+](=O)[O-])ccc2nc(CN2CCNCC2)n1-c1ccccc1`, “inactive”.

For `O=C1CN(Cc2nc3ccc([N+](=O)[O-])cc3c(=O)n2-c2ccccc2F)CCN1`, the call was inactive. With `O=c1nc(Nc2ccc(OCc3ccccc3)cc2)sc2ncc(F)cc12`, the molecule was classed as inactive. `O=c1c2cc([N+](=O)[O-])ccc2nc(CN2CCNCC2)n1-c1ccccc1F`: the outcome was inactive.

Turning to `O=c1nc(Nc2ccccc2OCc2ccccc2)sc2ncccc12`, the molecule was classed as inactive. To `O=c1c2cc([N+](=O)[O-])ccc2nc(CN2CCNCC2)n1-c1ccsc1` belongs “inactive”; to `CN(C)c1cccc(-n2c(CN3CCNCC3)nc3ccc([N+](=O)[O-])cc3c2=O)c1`, “inactive”; to `CN1CCN(C)C(=Nc2cc(Cl)c(C#N)cc2C(=O)Nc2ccccc2)C1`, “inactive”. In the case of `O=c1nc(Nc2ccc(F)cc2)sc2ncccc12`, the molecule was classed as inactive. For the molecule `CNCCN(C)Cc1nc2ccc(C#N)cc2c(=O)n1-c1ccccc1F`, the result was inactive. To `CN1CCN(C)C(=Nc2ccc(F)cc2C(=O)Nc2ccccc2)C1` belongs “inactive”. The result for `O=c1c2cc([N+](=O)[O-])ccc2nc(C2CCNCC2)n1-c1ccccc1` reads “inactive”. The result for `O=c1nc(Nc2cccc(OCc3ccccc3)c2)sc2ncccc12` reads “inactive”. On to `COc1ccccc1-n1c(CN2CCNCC2)nc2ccc([N+](=O)[O-])cc2c1=O`, for which the call was inactive.

Consider `CCN1CCN(CC2Nc3ccc([N+](=O)[O-])cc3C(=O)N2c2ccccc2F)CC1` (stereo unspecified), for which the call was inactive.
